Measurements published in PubChem BioAssay AID1159580 (chemical genetic matrix, 2015).
The campaign covered roughly 5,500 compounds. About 2,000 (36%) were called active. Another 18% or so got no clear call; they are omitted. Some of the results follow. Unmarked numbers belong to inactive results. Rule as the data show it: active = normalized growth mostly below about 0.91 (no sharp cut-off); inconclusive = no clear call, values can overlap the other calls; inactive = mostly above about 0.92.

Assay: chemical genetic growth profiling, strain panel (AID 1159580);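 also: tested at 20 µM; growth read once vehicle control cultures reached saturation at 30 °C; 1 = growth at the plate median or of vehicle wells; lower values mean less growth of the strain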
Details: S. cerevisiae deletion strains, growth OD
[1] = locus YAL040C, strain CLN3, active compounds read low
[2] = locus YCL061C, strain MRC1 (second series), active compounds read low
[3] = locus YDR150W, strain NUM1, active compounds read low
[4] = locus YDR363W, strain ESC2, active compounds read low
[5] = locus YER002W, strain NOP16, active compounds read low
[6] = locus YMR263W, strain SAP30, active compounds read low
[7] = locus YMR307W, strain GAS1, active compounds read low
[8] = locus YNL175C, strain NOP13, active compounds read low
[9] = locus YNL197C, strain WHI3, active compounds read low
[10] = locus YNL224C, strain SQS1, active compounds read low
[11] = locus YOR083W, strain WHI5 (second series), active compounds read low

| Compound | normalized growth (locus YAL013W, strain DEP1, active compounds read low) | normalized growth [1] | normalized growth [2] | normalized growth [3] | normalized growth [4] | normalized growth [5] | normalized growth (locus YGR229C, strain SMI1, active compounds read low) | normalized growth [6] | normalized growth [7] | normalized growth [8] | normalized growth [9] | normalized growth [10] | normalized growth [11] | normalized growth (locus YJR075W, strain HOC1, active compounds read low) | normalized growth (locus YNL128W, strain TEP1, active compounds read low) | normalized growth (locus YNL322C, strain KRE1, active compounds read low) | normalized growth (locus YPL241C, strain CIN2, active compounds read low) |
| --- | --- | --- | --- | --- | --- | --- | --- | --- | --- | --- | --- | --- | --- | --- | --- | --- | --- |
| CC(N)(C(=O)O)c1ccc(C(=O)O)cc1 (stereo not drawn) | 1.01 | 1.12 [resistant] (active) | 1.01 | 0.998 | 1.03 | 0.995 | 1.01 | 0.996 | 1 | 1 | 1.02 | 1 | 1.02 |  |  |  |  |
| C/C(=C\c1ccc(C(=O)O)cc1)c1ccc2c(c1)C(C)(C)CCC2(C)C |  | 1.04 | 1.02 | 1.01 | 1.02 | 1 |  | 1.01 | 1.02 | 0.994 | 0.965 | 1 | 1.01 | 1.01 | 0.994 | 1.03 | 1.01 |
